Holding throughout (type): functional
The subject of assay [1] is Plasmodium falciparum. The assay can be described thus: GSK_TCMDC: Inhibition of Plasmodium falciparum 3D7 in whole red blood cells, using parasite LDH activity as an index of growth. Test compounds present at 2uM.
Assay [2] has as its system Plasmodium falciparum. Description: GSK_TCMDC: Inhibition of Plasmodium falciparum Dd2 in whole red blood cells, using parasite LDH activity as an index of growth. Test compounds present at 2uM.
In another assay the test system is HepG2. Description: GSK_TCMDC: Percent inhibition of human HepG2 cell line. Test compounds present at 10uM.

Take `Cc1ccccc1C1CCN(C2CCC(NC(=O)/C=C/c3cc(F)ccc3C(F)(F)F)CC2)CC1` (stereo unspecified): the figures for the Inhibition in the assay with Plasmodium falciparum [1], in the assay with Plasmodium falciparum [2] and in the assay on HepG2 were 98%, 25% and 90%, respectively.
On to `O=C1c2ccccc2-n2c1nc1ccccc1c2=O` [TRYPTANTHRIN], for which the values for the Inhibition with Plasmodium falciparum [1], in the assay with Plasmodium falciparum [2] and with HepG2 were 93%, 80% and 9%, respectively.
Regarding `Cc1cc(N/N=C/c2ccccc2[N+](=O)[O-])c2ccccc2n1`, the Inhibition (commonly the drop in the measured response relative to a control, in per cent) with Plasmodium falciparum [1] came to 100%; in the assay on Plasmodium falciparum [2], 100%; in the assay on HepG2 it was 10%.
With `CN(C)C=Nc1ccc(OCCCCCCOc2ccc(N=CN(C)C)cc2)cc1.Cc1ccc(S(=O)(=O)O)cc1`, the results for the Inhibition with Plasmodium falciparum [1], with Plasmodium falciparum [2] and in the assay with HepG2 were 100%, 94% and 26%, respectively.
For `CCNC(=O)Nc1cccc(-c2ccc(-c3nc4cccc(C)c4[nH]3)s2)c1`, the values for the Inhibition in the assay on Plasmodium falciparum [1], in the assay on Plasmodium falciparum [2] and in the assay on HepG2 were 96%, 20% and 32%, respectively.
Taken in the same sequence, the figures for `c1cn(CCCNc2ncc(-c3ccsc3)c(-c3nccs3)n2)cn1` were 94%, 51% and 0%.
Taken in the same sequence, the figures for `COc1ccc2oc(=O)c(C#N)c(O)c2c1` were 99%, 0% and 0%.
With `c1ccc2cc3c(NCCN4CCOCC4)ccnc3cc2c1`, the Inhibition in the assay on Plasmodium falciparum [1] is 99%; in the assay on Plasmodium falciparum [2] it was 98%; with HepG2 it was 0%.
`NCCO.O=C(Nc1ccc([N+](=O)[O-])cc1Cl)c1cc(Br)cc(Cc2ccccc2)c1O`: the Inhibition was 84% in the assay on Plasmodium falciparum [1], 96% in the assay on Plasmodium falciparum [2] and 75% in the assay with HepG2.
On to `COc1cc2c(cc1OC)CN(c1cc(N)c3cc(OC)c(OC)cc3n1)CC2.CS(=O)(=O)O`, for which the Inhibition in the assay on Plasmodium falciparum [1] is reported as 100%; in the assay with Plasmodium falciparum [2] it was 99%; with HepG2, 23%.
In the case of `COc1ccc2nccc([C@@H](O)CN3CCC(NC(=O)/C=C/c4cccc(-c5ccccc5)c4)CC3)c2c1`, the results for the Inhibition in the assay with Plasmodium falciparum [1], in the assay on Plasmodium falciparum [2] and in the assay with HepG2 were 98%, 83% and 12%, respectively.
Turning to `Cc1[nH]c(C)c(C(F)(F)F)c(=O)c1-c1ccc(Oc2ccc(OC(F)(F)F)cc2)cc1`, the results for the Inhibition with Plasmodium falciparum [1], in the assay on Plasmodium falciparum [2] and in the assay with HepG2 were 97%, 96% and 0%, respectively.
Consider `Cc1cccc(NC(=O)NCc2ccccc2)n1`, for which the Inhibition with Plasmodium falciparum [1] came out at 97%; in the assay with Plasmodium falciparum [2] it was 2%; with HepG2, 14%.
Take `O=C(/C=C/c1ccc(Cl)c(Cl)c1)NCCCCCN1CCCC(C(=O)Nc2cccc(Cl)c2)C1` (stereo unspecified): the Inhibition in the assay with Plasmodium falciparum [1] amounted to 99%; in the assay with Plasmodium falciparum [2], 2%; with HepG2, 41%.
As to `Cc1noc(C)c1-c1cccc(CNCc2cccc(-c3cccc(-c4nc5ccccc5[nH]4)c3)c2)c1.O=C(O)C(F)(F)F`, the Inhibition was found to be 100% in the assay on Plasmodium falciparum [1], 54% with Plasmodium falciparum [2] and 22% in the assay with HepG2.
For `Cc1ccc(Cc2c[nH]c(NCCSCc3ccc(CN(C)C)s3)nc2=O)cn1`, the values for the Inhibition in the assay on Plasmodium falciparum [1], in the assay on Plasmodium falciparum [2] and with HepG2 were 95%, 0% and 3%, respectively.
On to `Br.CCc1ccccc1OCCCON1C(=N)N=C(N)NC1(C)C`, for which the Inhibition in the assay on Plasmodium falciparum [1] was 95%; in the assay with Plasmodium falciparum [2] it was 97%; with HepG2 it was 77%.
Turning to `COc1ccc(C(=O)NCc2ccccc2-c2ccc(C(C)(C)C)cc2)cc1O`, the Inhibition was found to be 99% with Plasmodium falciparum [1], 97% with Plasmodium falciparum [2] and 10% in the assay on HepG2.
Regarding `COc1ccc2c(NN=Cc3ccc(F)cc3)ccnc2c1`, the Inhibition in the assay on Plasmodium falciparum [1] amounted to 100%; with Plasmodium falciparum [2] it was 99%; with HepG2, 14%.
Turning to `CNCCCNCc1ccc(-c2ccc(F)c(Cl)c2)o1.Cl`, the Inhibition with Plasmodium falciparum [1] is 100%; in the assay with Plasmodium falciparum [2], 12%; in the assay on HepG2, 22%.
For the molecule `COc1ccc(CCNCCCCCCNCCCc2ccc(Cl)cc2)cc1OC.Cl`, the Inhibition with Plasmodium falciparum [1] is on record as 96%; in the assay with Plasmodium falciparum [2], 2%; with HepG2 it was 36%.
For `Cc1ccccc1C1CCN(C2CCC(NC(=O)/C=C/c3ccc(C(F)(F)F)cc3F)CC2)CC1` (stereo unspecified), the Inhibition in the assay on Plasmodium falciparum [1] turned out to be 99%; with Plasmodium falciparum [2] it was 58%; in the assay on HepG2 it was 72%.
`Br.Fc1ccc(C2N=C(SCCSC3=NC(c4ccc(F)cc4)C(c4ccc(F)cc4)N3)NC2c2ccc(F)cc2)cc1` (stereo unspecified): the Inhibition in the assay on Plasmodium falciparum [1] amounted to 99%; with Plasmodium falciparum [2], 69%; with HepG2, 18%.
For `CC(CCCCOCCc1ccccc1)NCC(O)c1cc(Cl)c(N)c(Cl)c1` (stereo unspecified) the same measures were 96%, 95% and 0%.
As to `O=C(Cc1cccc(OCCCN(Cc2cccc(C(F)(F)F)c2Cl)CC(c2ccccc2)c2ccccc2)c1)NCc1ccco1`, the figures for the Inhibition in the assay on Plasmodium falciparum [1], with Plasmodium falciparum [2] and with HepG2 were 94%, 84% and 2%, respectively.
In the case of `Cc1cc(NCCc2ccccc2)nc(NC(=N)Nc2cccc(F)c2)n1`, the Inhibition was 91% in the assay on Plasmodium falciparum [1], 0% with Plasmodium falciparum [2] and 0% in the assay on HepG2.
With `Cl.O=C(Nc1ccc(C(=O)OCC2CCCN3CCCCC23)cc1)c1ccc(Cl)c(Cl)c1` (stereo unspecified), the Inhibition in the assay on Plasmodium falciparum [1] is listed as 99%; in the assay on Plasmodium falciparum [2] it was 37%; with HepG2, 20%.
Turning to `Br.CC1(C)NC(N)=NC(=N)N1OCCc1ccccc1`, the Inhibition was 96% in the assay on Plasmodium falciparum [1], 95% in the assay on Plasmodium falciparum [2] and 70% in the assay on HepG2.
Turning to `CCSc1nc2sc3c(c2c(=O)n1-c1ccccc1)CCN(C)C3`, the Inhibition was found to be 83% in the assay on Plasmodium falciparum [1], 71% with Plasmodium falciparum [2] and 16% in the assay with HepG2.
Turning to `CC(C)(C)NC(=O)C(c1ccc(F)cc1)N(C(=O)c1ccc(CN2CCOCC2)o1)c1ccc(C2CCCCC2)cc1` (stereo unspecified), the Inhibition is 87% in the assay on Plasmodium falciparum [1], 68% in the assay with Plasmodium falciparum [2] and 0% with HepG2.
Take `O=C(NCCCCN1CCCC2c3cccc(O)c3CCC21)c1ccc(-c2ccccc2)cc1` (stereo unspecified): the Inhibition in the assay with Plasmodium falciparum [1] is reported as 93%; with Plasmodium falciparum [2], 4%; in the assay with HepG2, 18%.
Regarding `COc1cccc(-c2cc(C(=O)Nc3ccc4[nH]c(-c5ccccc5)nc4c3)[nH]n2)c1.O=C(O)C(F)(F)F`, the Inhibition with Plasmodium falciparum [1] stood at 100%; with Plasmodium falciparum [2], 65%; in the assay with HepG2, 68%.
